ClpP mod: qHTS Assay for Activators of ClpP. ATP-dependent Clp protease proteolytic subunit (Bacillus subtilis (strain 168)), P80244. purified B. subtilis ClpP, FRET peptide cleavage, 20 min. Potency, µM (series often up to 57.5 µM), for inactives: top-dose activity change, negative = active. actives 1.9% (n = 340,000); active = well fitted falling curve with a large enough effect; inconclusive = small, poorly fitted or top-dose-only effect; inactive = no such curve, though single readings can be large or run the other way; also: the source files actives as falling curves though it sought activators and does not explain the sign; nearly all actives have a fitted effect of over 65% in size
Target sequence (P80244 whole entry, looked up): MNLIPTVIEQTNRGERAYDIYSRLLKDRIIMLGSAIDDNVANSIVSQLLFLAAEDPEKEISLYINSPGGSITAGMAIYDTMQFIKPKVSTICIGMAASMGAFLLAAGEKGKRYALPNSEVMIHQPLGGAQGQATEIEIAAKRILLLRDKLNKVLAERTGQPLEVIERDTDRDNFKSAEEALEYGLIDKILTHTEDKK
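ClpP 10 microg/mL final, pH 8 Tris/KCl buffer with BSA, glycerol, Tween-20; compound pinned in; FRET-FV substrate; RT 20 min; Ex320/Em430; ΔFRET vs ADEP 5.8 microM, DMSO, no enzyme.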
Gal4-VP16 FLuc: inhibits Gal4-VP16 luciferase reporter, ROR gamma counter-screen; Drosophila S2 Gal4-VP16 UAS-luciferase, luminescence, 20 h; Potency, µM (highest dose often 53.6 µM), for the others: at the top dose activity, negative = inhibition, actives largely listed as inhibitors; actives 3.5% (n = 310,000);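 also: Gal4-VP16 expression switched on by copper sulfate through the metallothionein promoter; % is scaled to controls: 0 for no effect and ±100 for the full control effect; nearly all actives have a fitted effect of over 50% in size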
Sfp PPTase inh: blocks B. subtilis Sfp PPTase activity | Q9F4F7 | Biochemical Sfp PPTase activity, qHTS | Potency, µM, for the others: largest response in the series, negative = inhibition, hits mostly inhibitors | actives 3.5% (n = 310,000) | AID 1490;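 also: the enzyme is Sfp with the accession as filed and its product quenches rhodamine fluorescence; 0% = enzyme reaction without inhibitor and -100% = no enzyme wells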
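Fluorescence-quenching assay: 15 nM Sfp-PPTase preincubated 15 min at room temperature with compound, then 5 uM rhodamine-CoA and 12.5 uM BHQ-2-labelled YbbR peptide added. Fluorescence (ex 525/em 598 nm) read at start and after 30 min; difference gives rate.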
Epigenetic derep: derepresses silenced GFP reporter in murine cells. murine LDR cells, GFP reporter derepression, 30 h. Potency, µM (series often up to 53.9 µM), for inactives: top-dose GFP activation, most hits filed as activators. actives 0.2% (n = 280,000). AID 1865; also: % of control where 0% means no effect; nearly all actives have a fitted effect of over 60% in size
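Reporter derepression read as number of fluorescent GFP-positive objects, 20-120 um in size, counted by laser-scanning cytometer. Mouse LDR line with an epigenetically silenced CMV-GFP locus; compound incubation 30 h, 37 C.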
RORg inh: ROR gamma (mouse) transcription inhibition | Potency, µM (top dose mostly 53.6 µM), inactives show at the highest dose activity change, negative = inhibition, hits mostly inhibitors | Drosophila S2 Gal4-RORgamma UAS-luciferase reporter, 20 h | AID 2551 | actives 5.4% (n = 310,000); also: % is scaled to controls: 0 for no effect and ±100 for the full control effect; nearly all actives have a fitted effect of over 60% in size
Target sequence (P51450 whole entry, looked up, the tested form may be a part): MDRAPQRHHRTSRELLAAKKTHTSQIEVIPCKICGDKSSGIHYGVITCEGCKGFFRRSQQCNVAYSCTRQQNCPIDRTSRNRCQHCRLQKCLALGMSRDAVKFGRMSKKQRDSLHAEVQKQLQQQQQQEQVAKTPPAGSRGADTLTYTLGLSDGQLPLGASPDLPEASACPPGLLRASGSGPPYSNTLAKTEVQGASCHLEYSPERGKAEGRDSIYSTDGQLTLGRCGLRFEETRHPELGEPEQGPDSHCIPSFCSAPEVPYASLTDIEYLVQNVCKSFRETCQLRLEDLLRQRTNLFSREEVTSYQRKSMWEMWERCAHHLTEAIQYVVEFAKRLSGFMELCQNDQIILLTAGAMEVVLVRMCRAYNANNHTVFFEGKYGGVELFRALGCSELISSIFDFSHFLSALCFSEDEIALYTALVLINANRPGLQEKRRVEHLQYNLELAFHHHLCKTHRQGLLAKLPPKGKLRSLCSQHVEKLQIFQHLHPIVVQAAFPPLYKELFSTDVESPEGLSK
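Read-out: Photinus luciferase luminescence; inhibitors lower reporter signal. Insect Schneider cells with Gal4-ROR gamma fusion under metallothionein promoter, UAS reporter; 700 uM final copper sulfate induction, 20 hr, ambient temperature.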
PINK1 modulator: changes PINK1 expression; PINK1 immunofluorescence, high-content cytometry, 24 h; Potency, µM (highest dose often 76.6 µM), for the others: at the highest dose activation (PINK1 increase), usual class: activators; actives 0.2% (n = 410,000); AID 624263; active = well fitted activation curve with a large enough effect; inconclusive = small, poorly fitted or top-dose-only effect; cell line not stated here; also: % of control where 0% means no effect; nearly all actives have a fitted effect of over 65% in size
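Stable cell line treated 24 h with compounds at 5 concentrations (CCCP controls), then fixed and immunostained for PINK1 plus nuclear and cell stains; PINK1 immunofluorescence quantified by laser-scanning microplate cytometry.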
Starred values were filed as active, the others as inactive; ? = inconclusive; nt = no result shown; ! = not active in a repeat; [ ] = remark or other dose. Rows were chosen to be rich in hits. Some 8.1% of all compounds tested hit in one or more screens of this group. Unless noted, calls follow the shape of the dose curve; as a rule, active = well fitted curve in the direction sought with a large enough effect; inconclusive = small, poorly fitted or top-dose-only effect, or another doubt; inactive = no such curve, though single readings can be large; an effect the other way counts as inactive or inconclusive. Potency is read from the fitted curve at half-maximal effect.

SMILES | ClpP mod | Gal4-VP16 FLuc | Sfp PPTase inh | Epigenetic derep | RORg inh | PINK1 modulator
COc1ccccc1/C=C/C(=O)c1c2c(c(C)[nH]c1=O)CCCC2 | 0% | 4.5µM* | 5% | 1% | 5.6µM* | -8%[38.3 µM]
c1ccc(N(c2ccccc2)c2nc(-n3ccnc3)nc(-n3ccnc3)n2)cc1 | 1% | -13% | -9% | 0% | -28% | 0%
CCOc1ccc(-c2cc(CCCC(=O)NCc3ccco3)no2)cc1 | 2% | ? | 10% | -1% | 0.11µM* | 12%
CCCn1c(=O)c2c(C(=O)OCC)cc(-c3ccco3)nc2n(CCC)c1=O | 13µM* | 14% | 8% | 0% | 30% | 7%[38.3 µM]
Cc1cc(C)n(-c2ccc(C(=O)NCC3Cc4cc(-c5cnccn5)ccc4O3)cc2)n1 (stereo not drawn) | nt | nt | nt | nt | nt | 0%
CCCCNC(=O)c1cc2c(=O)n3cccc(C)c3nc2n(CCN2CCOCC2)c1=N | 13µM* | -3% | 17% | 0% | -15% | 0%
O=C(NCc1ccccc1)c1cccn1-c1nnc(N2CCCCC2)s1 | -6% | nt | nt | 3% | nt | 0%
COc1ccccc1NC(=O)c1nc[nH]c1C(=O)Nc1ccccc1OC | 32% | ? | 56µM* | 0% | 2µM* | 2%
Cc1cc(CNC(=O)[C@@H]2C[C@H]2[C@@H](NP(=O)(c2ccccc2)c2ccccc2)c2ccccc2)nn1C | nt | 0% | 7% | 7% | 1% | nt
Nc1nc(=S)c2ncn(C3CCCCC3)c2[nH]1 | nt | nt | nt | nt | nt | 0%
COc1ccccc1N1CCN(C(=O)CSc2nc(-c3ccc(C(C)C)cc3)no2)CC1 | -5% | nt | nt | 0% | nt | -1%
C#CCOc1c(Br)cc(C2C(C(=O)OC)=C(C)NC3=C2C(=O)c2ccccc23)cc1OCC (stereo not drawn) | -1% | nt | nt | 1% | nt | 4%
COc1cccc(/C=N/NC(=O)CSc2nnc(C)n2-c2ccccc2)c1O | -3% | 20µM* | 10% | 0% | 7.1µM* | -3%
CN(Cc1ccc(-n2cccn2)cc1)C(=O)c1cnn2c1NC(c1ccco1)CC2C(F)(F)F (stereo not drawn) | 0% | -15% | 20µM* | 4% | -10% | 3%
O=C(Nc1nnc(C2CC2)o1)c1ccc(S(=O)(=O)N2CCc3ccccc3C2)cc1 | -1% | 1.8µM* | 20% | 2% | 0.71µM* | 2%
NC(=O)c1ccc(-n2nnnc2SCc2ccccc2)cc1 | 1% | -6% | 14% | -1% | -9% | -2%
Cc1ccc(C(=O)ONc2ccc(N=O)cc2)cc1 | 2% | 13µM* | 13% | -1% | 25µM* | -4%
CCc1ccc(S(=O)(=O)c2nnn3c2nc(Nc2ccc(C)c(Cl)c2)c2sccc23)cc1 | -17% | nt | nt | 6% | nt | 2%
Cc1sc2ncn(CC(=O)N3CCN(c4ccc(F)cc4)CC3)c(=O)c2c1S(=O)(=O)N1CCCCC1 | 2% | nt | nt | -1% | nt | 4%
CCOC(=O)OCC1OC(c2ccccc2)C=CC1Oc1ccc2oc(=O)cc(C)c2c1 (stereo not drawn) | nt | 5%[10 µM] | 7% | 14%[10.1 µM] | -2%[10 µM] | nt
CCOC(=O)CC1=C(C(=O)OCC)C(c2ccc(C)o2)C(C#N)=C(N)O1 (stereo not drawn) | 2% | nt | -9% | 0% | 2%[0.365 µM] | 0%
COc1cc(CNCCO)cc(Br)c1OCc1ccccc1Cl | 1% | 0% | -3% | 0% | -22% | -1%
Cc1cc(Cl)ccc1NC(=S)Nc1cccnc1 | -11% | ? | -1% | 0% | 13µM* | 2%
COc1ccc(C(=O)O/N=C(\N)c2cccc(C)c2)cc1OC | -2% | ? | 3% | nt | 1µM* | 0%
CCOc1ccc(C(=O)Nc2nnc(SCC(=O)NCC3CCCO3)s2)cc1 (stereo not drawn) | -5% | 3.5µM* | 12% | nt | ? | 2%
SMILES | ClpP mod | Gal4-VP16 FLuc | Sfp PPTase inh | Epigenetic derep | RORg inh | PINK1 modulator
CCn1c2ccccc2c2cc(/C=C3\C=Cc4ccccc43)ccc21 | 2% | nt | nt | nt | nt | 1%
Cc1ccc(NCc2ccccc2OCc2ccccc2F)cc1 | 0% | ? | -3% | 1% | -44% | 12%
CC1=CC(O)=NS(=O)(=O)O1 | 0% | nt | nt | nt | nt | 0%
Cc1cccc(NC(=S)NC2CC3CCCC(C2)N3Cc2cccs2)c1C (stereo not drawn) | -2% | ? | 14% | 0% | 2.5µM* | nt
CCOc1ccc(Nc2nc(NCC3CCCO3)c3ccccc3n2)cc1 (stereo not drawn) | nt | ? | 35µM* | -2% | ? | -1%
Cn1c(SCCSc2nnc(-c3ccccc3)n2C)nnc1-c1ccccc1 | nt | -6% | 3% | 4% | -11% | nt
Cc1ccc(N2C(=O)CS(=O)C(c3ccccc3)C2=O)cc1C (stereo not drawn) | nt | 7% | 3.2µM* | 0% | -2% | 0%
COc1ccc(-n2cc(-c3ccc(OC)c(OC)c3)[nH]c2=S)cc1 | -23% | 10µM* | 45µM* | -3% | 2µM* | 1%
Nc1nc(-c2ccccc2)c(N=Nc2ccc(Cl)cc2)s1 | -2% | -1% | 25µM* | 0% | 3%[10 µM] | 3%
Cc1c(OCC(=O)C(C)(C)C)ccc2c3c(c(=O)oc12)CCCC3 | -24% | -5% | 5% | nt | ? | 5%
O=[N+]([O-])c1cccc(/C=N\N=C2c3ccccc3-c3ccccc32)c1O | 1% | 20µM* | -24% | 2% | 10µM* | 27%
COc1cc(C(=O)NC(=S)Nc2nccs2)cc(OC)c1OC | nt | ? | -5% | 0% | 3.2µM* | 7%
CC1(C)CC2CC(C)(CN2C(=O)COC(=O)c2ccc(O)cc2O)C1 (stereo not drawn) | -1% | nt | nt | nt | nt | 1%
Cc1ccccc1NC(=S)N/N=C1\CC(C)(C)Oc2ccc(O)cc21 | ? | -8% | 17% | 0% | ? | 1%
O=C(CSc1nnnn1C1CCCCC1)Nc1ccccc1F | -1% | -23% | 22% | 0% | 28% | 0%
COc1cccc(-n2c(-c3ccccc3)c[nH]c2=S)c1 | nt | 10µM* | 45µM* | nt | 11µM* | 0%
Cc1c(C(=O)N2CCC(C)CC2)c(S(=O)(=O)NCc2ccc(Cl)cc2)c(C)n1C | 2% | nt | nt | ? | nt | -2%
COc1ccc(CN2CCOc3c(cc(-c4cccc(OC)n4)cc3OC)C2)c(O)c1 | nt | nt | nt | nt | nt | 2%
Nc1nc2nccc(-c3ccc(Cl)cc3)n2n1 | 57% | -16% | -13% | -3% | -13% | -2%
Cc1nn(CC(=O)NCCc2ccccc2Cl)c(=O)c2nn(-c3ccccc3)c(C)c12 | -6% | nt | nt | 3% | nt | 1%
Cc1nc(S/C(=C/c2ccc(-c3ccc(Cl)cc3)o2)C(=O)O)n[nH]1 | -2% | 2.8µM* | ? | 1% | 1.4µM* | -1%

Compound activity deposited in PubChem BioAssay by National Center for Advancing Translational Sciences (NCATS).
